Test results from the supplement of paper PMC5662767.
Where a name gives a salt, the structure may show the parent alone.

Test system: Drosophila S2 cl14 SmoIP sensor cells
Assay: normalized SmoIP GFP fluorescence (untreated unstimulated = 0%, untreated Hh-stimulated = 100%); higher = more Smo activation sensor fluorescence
Conditions: compound concentration: 2 uM, 24 h
[1] = stimulation: Hh conditioned medium (+Hh)
[2] = stimulation: mock conditioned medium (-Hh)
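Further: flow cytometry read-out as median GFP intensity of gated cells, compounds added 30 min before Hh-conditioned or mock medium, mock-treated cells serving as unstimulated baseline.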

| SMILES | normalized SmoIP GFP fluorescence [1] [%] | normalized SmoIP GFP fluorescence [2] [%] |
| --- | --- | --- |
| c1cc(-c2cnn3cc(-c4ccc(N5CCNCC5)cc4)cnc23)c2cccnc2c1 | 120 | 2.12 |
| CNCCCC12CCC(c3ccccc31)c1ccccc12 [Maprotiline-hydrochloride] | 123 | -0.116 |
| CC1(C)O[C@@H]2[C@@H](CO[C@@]3(COS(N)(=O)=O)OC(C)(C)O[C@@H]23)O1 [Topiramate] | 114 | 5.45 |
| C[C@H]1COC2=C1C(=O)C(=O)c1c2ccc2c1CCCC2(C)C [Cryptotanshinone] | 115 | -9.22 |
| Cc1ccccc1C(=O)Nc1ccc(C(=O)N2CCCC(N(C)C)c3ccccc32)cc1 (stereo not drawn) [mozavaptan] | 105 | -2.08 |
| CN(C)CCC(c1ccc(Cl)cc1)c1ccccn1 (stereo not drawn) [Chlorpheniramine-maleate] | 106 | -12.2 |
| CCOc1ccc(NC(C)=O)cc1 [phenacetin] | 131 | 9.08 |
| C1=C/COCc2cc(ccc2OCCN2CCCC2)Nc2nccc(n2)-c2cccc(c2)COC/1 [pacritinib-sb1518] | 114 | 1.72 |
| O=C(NCc1ccccc1)c1csc(Nc2ccncn2)n1 [Thiazovivin] | 72.7 | -11.6 |
| Clc1ccc(Nc2nnc(Cc3ccncc3)c3ccccc23)cc1 [Vatalanib,Dihydrochloride-Salt] | 125 | -9.22 |
| CNCc1ccc(-c2[nH]c3cc(F)cc4c3c2CCNC4=O)cc1 | 115 | 0.489 |
| CC1(C)CC(=O)c2c(C(F)(F)F)nn(-c3ccc(C(N)=O)c(N[C@H]4CC[C@H](OC(=O)CN)CC4)c3)c2C1 | 233 | 83.8 |
| O=C(Nc1cccnc1)N1CCC(Cc2cccc(Oc3ccc(C(F)(F)F)cn3)c2)CC1 | 116 | -0.297 |
| Cc1cc(/C=C/C#N)cc(C)c1Nc1ccnc(Nc2ccc(C#N)cc2)n1 [rilpivirine] | 110 | -0.151 |
| COC(=O)C1=C(C)NC(C)=C(C(=O)OCCN2CCN(C(c3ccccc3)c3ccccc3)CC2)C1c1cccc([N+](=O)[O-])c1 (stereo not drawn) [Manidipine(Manyper)] | 118 | 3.85 |
| COc1cc(Nc2ncc3c(n2)-c2ccc(Cl)cc2C(c2c(F)cccc2OC)=NC3)ccc1C(=O)O | 89.5 | 83 |
| COC(=O)C1=C(C)NC(C)=C(C(=O)OC2CCCN(Cc3ccccc3)C2)C1c1cccc([N+](=O)[O-])c1 (stereo not drawn) [benidipine-hydrochloride] | 89.9 | -3.9 |
| N#Cc1ccc(C(c2ccc(C#N)cc2)n2cncn2)cc1 [Letrozole] | 98.8 | -1.88 |
| CN1CCN(CCCN2c3ccccc3Sc3ccc(C(F)(F)F)cc32)CC1 [trifluoperazine-dihydrochloride] | 108 | 4 |
| COC(=O)C1=C(C#N)NC(C)=C(C(=O)OC(C)C)C1c1cccc([N+](=O)[O-])c1 (stereo not drawn) [nilvadipine-arc029] | 110 | -17 |

| SMILES | normalized SmoIP GFP fluorescence [1] [%] | normalized SmoIP GFP fluorescence [2] [%] |
| --- | --- | --- |
| O=C(N/N=C/c1ccc(O)c(O)c1)c1cc2ccccc2cc1O [dynasore] | 129 | 1.24 |
| Nc1nccc(Oc2ccc(NC(=O)c3c[nH]cc(-c4ccc(F)cc4)c3=O)cc2F)c1Cl | 88.3 | -6.34 |
| Cc1cc(Cn2cnc3c2CC(C(=O)O)N(C(=O)C(c2ccccc2)c2ccccc2)C3)ccc1N(C)C (stereo not drawn) | 109 | -4.13 |
| CCC(=O)Nc1cccc(Oc2nc(Nc3ccc(N4CCN(C)CC4)cc3OC)ncc2Cl)c1 | 73.7 | -6.51 |
| C[C@@H]1CCO[C@H]2Cn3cc(C(=O)NCc4ccc(F)cc4F)c(=O)c(O)c3C(=O)N12 | 140 | -15.3 |
| CCCC(C)NC(=O)c1ccc(Cl)c(Cl)c1 (stereo not drawn) | 95.2 | -4.7 |
| CC(C)c1cc(-c2ccc(F)c3ccccc23)nc(N)n1 | 144 | -7.78 |
| CC1(C)CNc2cc(NC(=O)c3cccnc3NCc3ccncc3)ccc21 [Motesanib-Diphosphate] | 136 | 43.3 |
| Nc1nc(N)c2nc(-c3cccc(O)c3)c(-c3cccc(O)c3)nc2n1 | 110 | -5.01 |
| COc1ccc2c(c1)C(=O)N(CCc1ccc(S(=O)(=O)NC(=O)NC3CCCCC3)cc1)C(=O)C2(C)C [gliquidone] | 105 | -4.01 |
| COC(=O)c1ccc2c(c1)NC(=O)/C2=C(\Nc1ccc(N(C)C(=O)CN2CCN(C)CC2)cc1)c1ccccc1 | 108 | 7.92 |
| CCN1CCN(Cc2ccc(Nc3ncc(F)c(-c4cc(F)c5nc(C)n(C(C)C)c5c4)n3)nc2)CC1 | 158 | 50.1 |
| CCC1=C(C)CN(C(=O)NCCc2ccc(S(=O)(=O)NC(=O)N[C@H]3CC[C@H](C)CC3)cc2)C1=O [Glimepiride] | 94.8 | 3.18 |
| NC(=O)N1c2ccccc2CC(=O)c2ccccc21 [Oxcarbazepine] | 103 | 2.97 |
| CC(C)CCN1c2nc(Nc3cc(F)c(O)c(F)c3)ncc2N(C)C(=O)C1C (stereo not drawn) | 144 | 1.61 |
| C/C=C1\[C@H]2C=C(C)C[C@]1(N)c1ccc(=O)[nH]c1C2 [(-)-Huperzine-A] | 139 | -7.42 |
| CC(C)C[C@H](NC(=O)[C@H](Cc1ccccc1)NC(=O)c1cnccn1)B(O)O [Bortezomib] | 70.3 | 52.4 |
| COc1ccccc1N1CCN(CCN(C(=O)C2CCCCC2)c2ccccn2)CC1 | 125 | 7.01 |
| Cc1ccc(S(=O)(=O)OCC(=O)Nc2ccc(C(=O)O)c(O)c2)cc1 | 112 | -9.58 |
